In the library only some 6.7% were active in any assay of this set; here they are far more common.
Pf_Dd2_inh = P. falciparum Dd2 growth inhibition; SYBR Green, 72 h; active compounds read low; activity change, % at 10 µM; 94,000 compounds, 2.3% hits; AID 1159554; in the data active = activity change below about -80%; inconclusive = no clear call, values can overlap the other calls
T_cruzi_growth-1 = T. cruzi proliferation inhibition; 77,000 compounds, 5.9% hits; inhibition, % at 8.34 µM; AID 624255; T. cruzi beta-gal in NIH3T3, GalScreen luminescence, 90 h;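 active = mean inhibition above about 93%, with at least 55% of replicates each passing it, limit read from the data, passing the limit was not always enough; inconclusive = only one of those two conditions holds; inactive = neither condition holds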
C_diff_growth = blocks growth of Clostridium difficile. Clostridium difficile clinical isolate growth, OD600, 24 h; active compounds read low. growth activity, negative = inhibition, % at 16 µg/mL (by protocol). 86,000 compounds, 0.25% hits. AID 1259249;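 active = mean growth activity at or below -80% and every replicate also at or below -80%; inconclusive = mean at or below -80% but some replicate above -80%; inactive = mean growth activity above -80%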;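 also: 0% = DMSO wells and -100% = levofloxacin 16 µg/mL wells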
T_cruzi_growth-2 = inhibitors of T. cruzi proliferation; inhibition, % at 8.35 µM; T. cruzi beta-gal in NIH3T3, GalScreen luminescence, 90 h; AID 651739; shares compounds with T_cruzi_growth-1; 5,600 compounds, 72% hits;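 active = mean replicate inhibition above about 95% and at least 55% of replicates individually reaching it, limit read from the data; inconclusive = only one of the two criteria is met; inactive = neither criterion is met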
T_cruzi_growth-3 = blocks T. cruzi growth in NIH3T3 host cells. T. cruzi beta-gal in NIH3T3, GalScreen luminescence, 90 h. shares compounds with T_cruzi_growth-1. inhibition, % at 2.09 µM. 5,600 compounds, 21% hits;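 active = mean inhibition above about 95%, with at least 55% of replicates also reaching it, limit read from the data; inconclusive = meets just one of the two conditions; inactive = meets neither condition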;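 also: plate controls were neutral control median for no effect and positive control median for full effect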
NIH3T3_tox = NIH/3T3 (mouse) viability loss; shares compounds with T_cruzi_growth-1; NIH/3T3 viability, CellTiter-Glo ATP luminescence, 90 h; cytotoxicity (signal decrease), % at 8.35 µM; 5,600 compounds, 14% hits; AID 651742;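 active = mean signal decrease across replicates above about 35% based on untreated-well scatter, with enough replicates individually passing, limit read from the data; inconclusive = no rule stated though some were filed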;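 also: 0% = median of neutral control wells and 100% = median of positive control wells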
3T3_cytotox_2 = kills mouse NIH/3T3 fibroblasts | 5,600 compounds, 56% hits | NIH/3T3 viability, CellTiter-Glo ATP luminescence, 90 h | shares compounds with T_cruzi_growth-1 | AID 651744 | inhibition, % at 24.9 µM;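 active = mean loss of cell viability signal at or above a set limit, and enough replicates individually reaching it; inconclusive = meets only the mean limit or only the replicate share; inactive = meets neither condition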;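 also: 0% = median of neutral control wells and 100% = median of positive control wells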
* hit, by the source's call; ? = inconclusive; . = no result given.

SMILES Pf_Dd2_inh T_cruzi_growth-1 C_diff_growth T_cruzi_growth-2 T_cruzi_growth-3 NIH3T3_tox 3T3_cytotox_2
COc1ccccc1-c1ccc([C@H]2[C@@H](CO)N3CCCCN(C(=O)CN4CCOCC4)C[C@H]23)cc1 -32.7 61.8 -5.4 . . . .
COc1ccc(S(=O)(=O)N2CCCCN3[C@H](CO)[C@H](c4ccc(C#CC(C)C)cc4)[C@H]3C2)cc1 -68.7 101.7* 45.5 105.4* 98.2* 71.6* 73.4*
C[C@@H]1CN([C@H](C)CO)S(=O)(=O)c2ccc(C#CC3CCCC3)cc2O[C@H]1CN(C)Cc1cncnc1 -27.2 . . . . . .
COc1ccc(S(=O)(=O)N(C)C[C@@H]2Oc3ncc(-c4ccncc4)cc3C(=O)N([C@H](C)CO)C[C@H]2C)cc1 -60.5 70.0 2.2 . . . .
C[C@@H]1CCCCO[C@H](CN(C)C(=O)Nc2ccc(F)cc2)[C@H](C)CN([C@@H](C)CO)C(=O)c2cc(NC(=O)Nc3cccc4ccccc34)ccc2O1 -39.4 102.4* -5.0 110.2* 81.0 -20.1 -4.7
O=S(=O)(Cc1ccccc1)N1CCCCN2[C@H](CO)[C@H](c3ccc(-c4ccc(F)cc4)cc3)[C@H]2C1 -48.4 ? 47.5 93.7 101.8* 64.0* 104.0*
O=C(CN1CCOCC1)N1CCCCN2[C@H](CO)[C@H](c3ccc(/C=C/c4ccccc4)cc3)[C@@H]2C1 -9.2 106.2* -12.3 107.5* 86.3 40.5* 41.5*
O=C(C1CC1)N1CCCCN2[C@H](CO)[C@@H](c3ccc(-c4cccc(F)c4)cc3)[C@@H]2C1 11.7 75.2 -7.7 . . . .
Cc1noc(C)c1NC(=O)Nc1ccc2c(c1)C(=O)N([C@@H](C)CO)C[C@@H](C)[C@H](CN(C)Cc1ccncc1)OCCCC[C@H](C)O2 10.0 31.5 -3.0 . . . .
Cc1ccc(S(=O)(=O)Nc2ccc3c(c2)C(=O)N([C@@H](C)CO)C[C@@H](C)[C@@H](CN(C)S(=O)(=O)c2ccccc2)OCCCC[C@@H](C)O3)cc1 -50.0 107.5* -5.1 110.0* 79.4 -5.8 6.9
O=C(C1CCCC1)N1CCCCN2[C@H](CO)[C@H](c3ccc(-c4cccc(F)c4)cc3)[C@@H]2C1 9.6 111.8* -5.7 113.2* 92.3 24.2 66.4*
COc1ccc(NC(=O)N2CCCCN3[C@H](CO)[C@H](c4ccc(C#CCC(C)C)cc4)[C@@H]3C2)cc1 -90.2* 121.1* -11.9 108.1* 96.3* ? 82.8*
C[C@@H]1CCCCO[C@H](CN(C)CC2CCCCC2)[C@H](C)CN([C@@H](C)CO)C(=O)c2cc(NC(=O)NC3CCCCC3)ccc2O1 -53.2 35.3 . . . . .
C[C@@H]1CN([C@H](C)CO)S(=O)(=O)c2ccc(C3=CCCC3)cc2O[C@H]1CN(C)Cc1cccnc1 -7.6 100.9* 6.5 93.0 76.5 ? 35.6*
O=C(C[C@H]1C=C[C@@H](NS(=O)(=O)c2cccc(F)c2)[C@H](CO)O1)NCc1ccc2c(c1)OCO2 -4.0 . -0.9 . . . .
COC(=O)C[C@H]1CC[C@@H]2[C@@H](COc3ccc(NC(=O)c4cccc(Cl)c4)cc3C(=O)N2C)O1 . 31.4 5.0 . . . .
C[C@@H]1CN([C@H](C)CO)C(=O)c2cccc(NC(=O)c3nc4ccccc4s3)c2O[C@H]1CN(C)Cc1ccncc1 -42.2 . -5.4 . . . .
C[C@H](CO)N1C[C@H](C)[C@@H](CN(C)CC2CC2)OCCCC[C@H](C)Oc2ccc(NC(=O)Nc3ccc(C(F)(F)F)cc3)cc2C1=O -65.1 56.7 8.6 . . . .
C[C@H](CO)N1C[C@H](C)[C@@H](CN(C)S(=O)(=O)c2ccccc2F)Oc2cc(C#Cc3cccc(F)c3)ccc2S1(=O)=O -69.6 106.6* 13.4 98.8* 116.0* 26.3 42.5*
CN1C(=O)c2cc(NC(=O)C3CC3)ccc2OC[C@H]2O[C@@H](CC(=O)NCc3cccc(F)c3)CC[C@@H]21 -16.0 17.3 0.1 . . . .
C[C@H]1CN([C@@H](C)CO)C(=O)c2cc(NC(=O)Cc3cn(C)c4ccccc34)ccc2O[C@@H]1CN(C)Cc1ccncc1 -15.4 ? -4.2 33.5 -25.2 6.1 29.8*
C[C@H](CO)N1C[C@H](C)[C@@H](CN(C)C(=O)C2CC2)Oc2cc(-c3ccccc3F)ccc2S1(=O)=O -5.6 71.6 -16.1 . . . .
Cc1noc(C)c1S(=O)(=O)N(C)C[C@H]1OCCCC[C@@H](C)Oc2ccc(NC(=O)Nc3ccc(F)cc3)cc2C(=O)N([C@H](C)CO)C[C@@H]1C -4.9 8.5 -7.4 . . . .
Cc1noc(C)c1S(=O)(=O)N(C)C[C@H]1OCCCC[C@@H](C)Oc2ccc(NC(=O)CCCCCC(=O)Nc3ccccc3N)cc2C(=O)N([C@@H](C)CO)C[C@@H]1C -81.2* 32.8 -2.9 . . . .
CC(=O)N(C)C[C@H]1Oc2cc(-c3ccc(F)cc3)ccc2S(=O)(=O)N([C@H](C)CO)C[C@@H]1C -7.7 42.4 -0.9 . . . .
SMILES Pf_Dd2_inh T_cruzi_growth-1 C_diff_growth T_cruzi_growth-2 T_cruzi_growth-3 NIH3T3_tox 3T3_cytotox_2
Cc1ccc(-c2ccc3c(c2)O[C@H](CN(C)C(=O)C2CCC2)[C@@H](C)CN([C@@H](C)CO)S3(=O)=O)cc1 -48.2 66.9 -6.9 . . . .
C[C@H]1CN([C@@H](C)CO)C(=O)c2cc(NC(=O)CCCCCC(=O)Nc3ccccc3N)ccc2O[C@@H]1CN(C)C(=O)Nc1cccc2ccccc12 -6.0 . -0.6 . . . .
C[C@H]1CN([C@@H](C)CO)C(=O)c2cccc(NS(C)(=O)=O)c2O[C@H]1CN(C)C(=O)Nc1ccccc1 9.2 -28.3 2.3 . . . .
CNC[C@@H]1OCCCC[C@H](C)Oc2ccc(NC(=O)NC3CCCCC3)cc2C(=O)N([C@@H](C)CO)C[C@@H]1C 16.7 111.0* -1.4 -22.2 -0.9 -15.1 -5.7
CN1c2ccc(Br)cc2[C@H]2[C@H](CCN2S(=O)(=O)c2ccccc2F)[C@@H]1CO 9.4 93.3* 7.0 106.6* 10.8 13.7 15.3
C[C@H]1CCCCO[C@H](CN(C)C(=O)Nc2ccc3c(c2)OCO3)[C@@H](C)CN([C@@H](C)CO)C(=O)c2cc(NS(C)(=O)=O)ccc2O1 10.4 -28.8 2.7 . . . .
O=C(N[C@@H]1CC[C@@H](CCNC(=O)C2CCCCC2)O[C@H]1CO)c1ccncc1 -0.7 -43.7 -0.1 . . . .
COc1ccc(CN(C)C[C@H]2OCCCC[C@H](C)Oc3ccc(NS(=O)(=O)c4ccc(OC)cc4)cc3C(=O)N([C@H](C)CO)C[C@@H]2C)cc1 -24.4 20.1 0.4 . . . .
COc1ccc2c3c([nH]c2c1)[C@H](CO)N(C(=O)C1CCCCC1)CC31CCN(C)CC1 17.4 . -8.0 . . . .

Source: PubChem BioAssay
